{"source": "PubChem BioAssay AID651965", "about": "(National Center for Advancing Translational Sciences (NCATS), 2013)", "note": "The campaign covered roughly 340,000 compounds. About 6,400 (1.9%) were called active. Entries that show only a call come without a potency. Roughly 4% stayed inconclusive and do not appear here. This is one part of a sample in which actives are shown more often than they occur. The call rests on the fitted dose curve; in most records, active means well fitted falling curve with a large enough effect; inconclusive means small, poorly fitted or top-dose-only effect; inactive means no such curve, though single readings can be large or run the other way.", "data": [{"target": "ATP-dependent Clp protease proteolytic subunit (Bacillus subtilis (strain 168)) (UniProt P80244)", "sequence (P80244 whole entry, looked up)": "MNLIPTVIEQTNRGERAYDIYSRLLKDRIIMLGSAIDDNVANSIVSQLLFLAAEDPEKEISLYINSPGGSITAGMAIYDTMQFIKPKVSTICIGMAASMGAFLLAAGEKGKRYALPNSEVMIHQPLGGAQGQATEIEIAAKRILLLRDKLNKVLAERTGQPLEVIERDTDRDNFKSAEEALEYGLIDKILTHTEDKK", "test": "qHTS Assay for Activators of ClpP; further: potency means the concentration at half of the fitted maximal effect; further: the source files actives as falling curves though it sought activators and does not explain the sign; nearly all actives have a fitted effect of over 65% in size", "conditions": "purified B. subtilis ClpP, FRET peptide cleavage, 20 min; series mostly up to 57.5 µM", "summary_of_the_method": "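FRET quenching reversal measured ClpP activation: 10 microg/mL B. subtilis ClpP at pH 8 with the FRET-FV decapeptide, read at 430 nm after 320 nm excitation. The 20-min minus 0-min signal was scaled between DMSO/no-enzyme wells and ADEP (5.8 microM final).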", "values": [{"compound": "O=C(Nc1cccc(-c2nc3ncccc3o2)c1)c1ccco1", "Potency": "inactive"}, {"compound": "O=C(Nc1ccc2nc(SCC(=O)N3CCCc4ccccc43)sc2c1)c1ccc(F)cc1", "Potency": "28.2 µM (active)"}, {"compound": "O=C(NCc1ccc(Cl)cc1)c1cc2c(nc3sccn32)s1", "Potency": "31.6 µM (active)"}, {"compound": "COc1cccc(C(NC(C)=O)c2nc(-c3cnc4ccccc4c3)cs2)c1", "note": "(stereo not given)", "Potency": "inactive"}, {"compound": "CCn1c(C)cc(=O)cc1-c1ccc(Cl)cc1", "Potency": "inactive"}, {"compound": "Cc1ccc(Cn2c(C)c(C(=O)NCc3ccccc3C(F)(F)F)sc2=O)cc1", "Potency": "inactive"}, {"compound": "CC1(C)O[C@H]2CC(=O)OCC23[C@H]2CC[C@@]4(C)[C@H](c5ccoc5)OC(=O)[C@H]5O[C@]54[C@]2(C)C(=O)C[C@@H]13", "note": "(stereo not given in full)", "Potency": "inactive"}, {"compound": "Cc1cc(-c2ccccc2)n2nc(-c3ccccc3)cc2n1", "Potency": "inactive"}, {"compound": "COc1ccc(C2OC(CCc3ccccc3)Cc3[nH]c(=S)[nH]c(=O)c32)cc1", "note": "(stereo not given)", "Potency": "inactive"}, {"compound": "O=C(NC1CCCCCC1)C1CCN(C(=O)c2ccc(Cl)cc2)CC1", "Potency": "inactive"}, {"compound": "CCOC(=O)c1ccc(COC(=O)CCc2nc(-c3ccccc3)c(-c3ccccc3)o2)cc1", "Potency": "28.2 µM (active)"}, {"compound": "CN(C)c1ccc(/C=C/c2sc3ccccc3[n+]2CCCCBr)cc1", "Potency": "inactive"}, {"compound": "Cc1c(C(=O)NCc2ccc(C#N)cc2)sc(=O)n1Cc1ccc(C(=O)N(C)C)cc1", "Potency": "inactive"}, {"compound": "COc1ccc2oc(=O)c(C(=O)N3CCCc4ccccc43)cc2c1", "Potency": "inactive"}, {"compound": "COc1ccc(CCn2c3c(c(=O)[nH]c2=S)CN(C(C)C)CN3)cc1OC", "Potency": "inactive"}, {"compound": "COc1ccc(/C=C/c2ccccn2)cc1OC", "Potency": "inactive"}, {"compound": "CC(C)(C)c1ccc(C(=O)C[n+]2cccc3cc(Cl)ccc32)cc1", "Potency": "inactive"}, {"compound": "O=C(/C=C/c1ccc(Cl)cc1)Nc1ccc(Br)cn1", "Potency": "25.1 µM (active)"}, {"compound": "CCCCCc1c(-c2ccc(OC)c(OC)c2)ncn1CCc1ccccc1OC", "Potency": "inactive"}, {"compound": "COc1ccc2sc(-c3ccccc3OC)c(-c3ccc(OCCN4CCCC4)cc3)c2c1", "Potency": "inactive"}, {"compound": "CO[C@@H]1CN(C)C(=O)c2cc(NC(=O)Nc3cc(F)ccc3F)ccc2OC[C@H](C)N(C(=O)c2ccccn2)C[C@@H]1C", "Potency": "inactive"}, {"compound": "CCc1ccccc1OCCSc1nc(-c2cccs2)nc2cc(=O)[nH]n12", "Potency": "inactive"}, {"compound": "CC1(C(=O)Nc2cccnc2)Cc2c(-c3ccccc3)ccnc2O1", "note": "(stereo not given)", "Potency": "inactive"}, {"compound": "CCc1cc(C(N)=O)c(NC(=O)c2ccc(OC)cc2)s1", "Potency": "inactive"}, {"compound": "CC1CCCC(C)N1C(=O)COC(=O)c1ccccc1C(=O)c1ccccc1", "note": "(stereo not given)", "Potency": "inactive"}, {"compound": "Cc1ccc(S(=O)(=O)N2CCC(C)CC2)cc1C(=O)NCc1ccccn1", "Potency": "inactive"}, {"compound": "COc1cccc(-c2ccc3c(c2)N(Cc2ccccc2OC)C(=O)C(C)S3)c1", "note": "(stereo not given)", "Potency": "inactive"}, {"compound": "CCOC(=O)[C@]12CCCC=C1N(Cc1ccc3c(c1)OCO3)C(=O)[C@H](CC(=O)NCc1cccs1)C2", "Potency": "inactive"}, {"compound": "Cn1c(=NC(=O)c2ccc3c(c2)OCCO3)sc2cc(S(C)(=O)=O)ccc21", "Potency": "12.6 µM (active)"}, {"compound": "Cc1ccc(C2=NN(C(=O)COc3ncnc4ccccc34)C(c3ccco3)C2)cc1", "note": "(stereo not given)", "Potency": "inactive"}, {"compound": "COC(=O)c1ccc2nc(-c3cccc(Br)c3)c(Cc3ccc(OC)cc3C)n2c1", "Potency": "inactive"}, {"compound": "O=C1Nc2ccccc2NC(c2ccc3c(c2)OCO3)=C1N(Cc1ccc(F)cc1)C(=O)c1ccco1", "Potency": "inactive"}, {"compound": "N#Cc1ccc(C(C(=O)NCc2ccccc2)n2c(=O)c(-c3ccco3)nc3ccccc32)cc1", "note": "(stereo not given)", "Potency": "inactive"}, {"compound": "COc1cccc2c1cc1c(=O)n(CC(=O)N3CCN(c4ccccc4)CC3)nc(C)n12", "Potency": "25.1 µM (active)"}, {"compound": "NNC(=O)C1CCCn2c1nc1sc3c(c1c2=O)CCCC3", "note": "(stereo not given)", "Potency": "inactive"}, {"compound": "Cc1cc(=O)[nH]c(SCc2cc(Cl)ccc2OC(F)F)n1", "Potency": "inactive"}, {"compound": "CCOC(=O)CC(=O)CSc1nc(-c2ccccc2)cc(-c2ccc(Cl)cc2)c1C#N", "Potency": "inactive"}, {"compound": "O=C(Nc1cccc(S(=O)(=O)N2CCOCC2)c1)C12CC3CC(CC(C3)C1)C2", "Potency": "31.6 µM (active)"}, {"compound": "Cn1ncc(Br)c1C(=O)NCc1cccs1", "Potency": "inactive"}, {"compound": "O=C(NCCc1ccccc1)c1cnc2sc(N3CCCC3)nn2c1=O", "Potency": "inactive"}, {"compound": "CCOC(=O)c1ccc(NC(=O)c2cc(=O)[nH]c3ccccc23)cc1", "Potency": "inactive"}, {"compound": "Cc1cccn2c(=O)c3cc(C(=O)N4COCC4(C)C)n(C)c3nc12", "Potency": "28.2 µM (active)"}, {"compound": "CCC(=O)Nc1ccc2nc(SCC(=O)N3CCc4ccccc43)sc2c1", "Potency": "inactive"}, {"compound": "Cc1nn(-c2ccccn2)c2c1C(c1ccncc1)C1=C(CC(C)(C)CC1=O)N2", "note": "(stereo not given)", "Potency": "31.6 µM (active)"}, {"compound": "Fc1ccc(CSc2nc(NCc3ccccc3)c3ccccc3n2)cc1", "Potency": "inactive"}, {"compound": "CCc1nc2ccc(C(=O)NCc3ccc(OC)cc3)cn2c1N(CC)Cc1cccc(Br)c1", "Potency": "inactive"}, {"compound": "Nc1ccc(-c2nnc(-c3ccc(-c4ccccc4)cc3)o2)cc1", "Potency": "31.6 µM (active)"}, {"compound": "CCN(C(=O)COc1cccnc1[N+](=O)[O-])C1CCS(=O)(=O)C1", "note": "(stereo not given)", "Potency": "28.2 µM (active)"}, {"compound": "Cc1ccc(-c2nc(SCc3ccc(Br)cc3)n3[nH]c(=O)cc3n2)cc1", "Potency": "inactive"}, {"compound": "Cc1ccc([C@H]2C[C@H](O)[C@@H](n3cc(COC(=O)c4ccccc4)nn3)CN2CC2CCCCC2)cc1", "Potency": "inactive"}, {"compound": "CC(=O)Nc1cc(-c2cccc(CO)c2)cn2c(-c3cccc(C(F)(F)F)c3)cnc12", "Potency": "inactive"}, {"compound": "Cc1ccc(-c2nc3ccccn3c2Nc2ccc(F)cc2)o1", "Potency": "inactive"}, {"compound": "O=S(=O)(c1ccc(F)cc1)N1CC=C(c2ccccc2)CC1", "Potency": "inactive"}, {"compound": "CN(C)c1ccc(/C=N/NC(=O)c2ccc(Cn3cc(Br)cn3)o2)cc1", "Potency": "inactive"}, {"compound": "Cc1ccc(Cc2c(-c3ccco3)nc3ccc(Cl)cn23)cc1", "Potency": "inactive"}, {"compound": "CCOC(=O)CSc1nnc(CNC(=O)c2ccco2)n1-c1ccc(F)cc1", "Potency": "inactive"}, {"compound": "CCOC(=O)c1cc(C#N)c(N2CCCCC2)nc1-c1ccccc1", "Potency": "28.2 µM (active)"}, {"compound": "CCN(CC)c1ncnc2c1ncn2[C@H]1CN(Cc2cccs2)C[C@@H](CO)O1", "Potency": "inactive"}, {"compound": "COC(=O)c1cnn2c(C(F)(F)F)cc(-c3ccco3)nc12", "Potency": "28.2 µM (active)"}, {"compound": "CCc1ccc(Oc2coc3cc(OC(=O)c4cc5ccccc5oc4=O)ccc3c2=O)cc1", "Potency": "inactive"}, {"compound": "COC(=O)[C@]12CCCCC=C1N(Cc1ccco1)C(=O)[C@H](CC(=O)NCC1CCCCC1)C2", "Potency": "inactive"}, {"compound": "Cn1c(Nc2ccc(F)cc2)nc2cc(-c3ccsc3)sc2c1=O", "Potency": "inactive"}, {"compound": "CCOC(=O)C1=CC[C@@H](c2ccccc2)N(S(=O)(=O)c2ccc(C)cc2)[C@H]1c1cccc(OC)c1", "Potency": "inactive"}, {"compound": "CCc1ccc(-c2cc3c(=O)n(CC(=O)NCCCN4CCN(Cc5ccccc5)CC4)nc(C)n3n2)cc1", "Potency": "inactive"}, {"compound": "CCOC(=O)c1[nH]c2ccc(C)cc2c1N=C(C)N(C)C", "Potency": "inactive"}, {"compound": "O=S(=O)(c1ccc(F)cc1)n1ccc(-c2cnc(-c3ccccc3)s2)n1", "Potency": "20 µM (active)"}, {"compound": "O=C(Nc1ccc(-c2nc3cc(NC(=O)c4ccccc4Cl)ccc3o2)cc1)c1ccccc1Cl", "Potency": "inactive"}, {"compound": "COc1ccc(CCNC(=O)c2c(C)nn(-c3ccccc3)c2Cl)cc1", "Potency": "inactive"}, {"compound": "COc1ccc(OCc2ccc(-c3nc(C#N)c(N4CCN(c5ccccc5)CC4)o3)o2)cc1", "Potency": "inactive"}, {"compound": "Cc1cc(C)c(S(=O)(=O)NN=C2c3ccccc3[C@H]3Cc4csc[n+]4[C@@H]23)c(C)c1", "Potency": "inactive"}, {"compound": "COc1ccc(OCCCn2c(C)nc3cc(C)c(C)cc32)cc1", "Potency": "inactive"}, {"compound": "Cc1ccc(NC(=O)c2ccco2)cc1", "Potency": "inactive"}, {"compound": "COc1ccc(C2=Nc3ccccc3NC(=O)C2N(C(=O)c2cc3ccccc3[nH]2)c2ccccc2)cc1", "note": "(stereo not given)", "Potency": "inactive"}, {"compound": "COc1cc2c(cc1NC(=O)CN1CCN(S(=O)(=O)c3ccc(F)cc3)CC1)oc1ccccc12", "Potency": "11.2 µM (active)"}, {"compound": "CCN(CCCNC(=O)c1cc2cc3cc(OC)ccc3nc2s1)c1ccccc1", "Potency": "inactive"}, {"compound": "Cc1nc2sc(C)c(C)n2c(=O)c1S(=O)(=O)NCCc1ccc(Cl)cc1", "Potency": "3.98 µM (active)"}, {"compound": "COc1ccc(NC(=O)C2Cc3c(-c4ccc5c(c4)OCO5)ccnc3O2)cn1", "note": "(stereo not given)", "Potency": "inactive"}, {"compound": "ClC/C=C/C[n+]1ccccc1Cl", "Potency": "inactive"}, {"compound": "CC(=O)C1=C(O)C(=O)N(c2ccc(Br)cc2)C1c1ccc([N+](=O)[O-])cc1", "note": "(stereo not given)", "Potency": "inactive"}, {"compound": "FC(F)(F)c1cccc(-c2cc3ccccc3nc2N2CCCC2)c1", "Potency": "31.6 µM (active)"}, {"compound": "Cc1cccc(CSc2nc3ccncc3n2Cc2ccc(C(=O)O)cc2)c1", "Potency": "inactive"}, {"compound": "CN1C[C@@H](CO)O[C@@H](n2cnc3c(N4CCN(CCO)CC4)ncnc32)C1", "Potency": "inactive"}, {"compound": "C=CCc1c(C)nc2cc(-c3ccccc3)[nH]n2c1=O", "Potency": "inactive"}, {"compound": "CCc1nc(Nc2ccc(NC(C)=O)cc2)c2oc3ccccc3c2n1", "Potency": "inactive"}, {"compound": "Cc1ccc(N(CCC(=O)O)S(=O)(=O)c2cccc(C(F)(F)F)c2)cc1", "Potency": "31.6 µM (active)"}, {"compound": "O=C(COc1ccc2c3c(c(=O)oc2c1)CCCC3)NCC(O)c1ccccc1", "note": "(stereo not given)", "Potency": "inactive"}, {"compound": "Cc1nn(-c2ccccc2)c2c1C(c1ccc(F)cc1)C(C#N)=C(N)O2", "note": "(stereo not given)", "Potency": "inactive"}, {"compound": "COc1ccc(Cn2c(C)c(C)c(C#N)c2NC(=O)Nc2ccc(F)cc2)cc1", "Potency": "inactive"}, {"compound": "CSc1ccccc1-c1nnc(-c2ccc(Cl)cc2)o1", "Potency": "31.6 µM (active)"}, {"compound": "COc1ccc2c(C)c(CCC(=O)NCc3ccc(OC)c(OC)c3)c(=O)oc2c1", "Potency": "inactive"}, {"compound": "Cc1cc(NC(=O)CSCC(=O)NC(C)c2ccccc2)no1", "note": "(stereo not given)", "Potency": "inactive"}, {"compound": "N#CCCN(C(=O)COC(=O)c1ccc(S(=O)(=O)N2CCCCCC2)cc1)c1ccccc1", "Potency": "inactive"}, {"compound": "Cc1cc(NC(=O)CCN2CCN(Cc3ccccc3)CC2)ccc1Br", "Potency": "inactive"}, {"compound": "CCCc1ccc(C(O)c2ncc(-c3cccc(OC)c3)[nH]2)cc1", "note": "(stereo not given)", "Potency": "inactive"}, {"compound": "CC(C)(C)NC(=O)C(CCc1ccccc1)n1c(=O)c(-c2ccccc2)nc2ccccc21", "note": "(stereo not given)", "Potency": "inactive"}]}]}
